Results on 16 compounds are retold here after PubChem BioAssay (NCI).

Test systems include T-47D breast; BT-549 breast; MDA-MB-435 melanoma; SW-620 colon; MCF7 breast; HCT-116 colon; HCC-2998 colon; KM12 colon.
Assay in all cases: NCI-60 one-dose screen, 48 h (100 = growth as untreated, 0 = no growth, -100 = all killed)
Holding throughout (conditions): 10 µM unless noted

The structures appear in SMILES notation. About 83,000 compounds went through this panel and 20% of them were active in at least one assay; those are over-represented in the sample as a whole.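 Cell lines were cultured in 96-well plates, exposed to a single compound concentration, and assessed for percent growth 48 hours later.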 Values without a mark were called inactive. The source made the active and inactive calls. How the source made its calls: active means growth percent below 10; inactive means the rest.

Regarding `C=CCn1c(C)nc2ccc(Nc3nc(Nc4ccc(F)cc4)nc4ccccc34)cc21`, the growth was 35% in the assay on T-47D breast; 59.2% in the assay with BT-549 breast; 57.1% with MDA-MB-435 melanoma; 46.1% with SW-620 colon; 26.1% in the assay on MCF7 breast; 26.9% with HCT-116 colon. For the same compound, the growth in the assay with HCC-2998 colon is 80.6%; in the assay on KM12 colon, 36.6%.

Turning to `CCCOC(=O)C1(O)CCCC1`, the growth with T-47D breast was 97.2%; in the assay with BT-549 breast it was 113%; in the assay with MDA-MB-435 melanoma, 101%; in the assay on SW-620 colon, 104%; in the assay with MCF7 breast, 97.9%; in the assay with HCT-116 colon, 97.3%. Besides, the results for the growth in the assay on HCC-2998 colon and in the assay on KM12 colon were 108% and 116%, respectively.

As for `COc1ncc(-c2ccc3ncnc(Nc4cccc(Cl)c4)c3c2)cc1N(S(C)(=O)=O)S(C)(=O)=O`, the growth with T-47D breast was 18.5%; in the assay with BT-549 breast, 78.1%; in the assay with MDA-MB-435 melanoma, 77.7%; in the assay on SW-620 colon, 75.7%; in the assay with MCF7 breast, 27.7%; in the assay on HCT-116 colon, 81.2%. Besides, the growth in the assay on HCC-2998 colon was 76.4%; with KM12 colon it was 81.1%.

`COc1cc(Cn2c(SCCC(=O)Nc3ccc(F)cc3)nc3ccccc3c2=O)cc(OC)c1OC`: the growth in the assay on T-47D breast is 77.8%; in the assay with BT-549 breast, 92.6%; in the assay on MDA-MB-435 melanoma it was 106%; with SW-620 colon, 97.9%; in the assay on MCF7 breast, 91%; with HCT-116 colon it was 65.3%. Besides, the figures for the growth with HCC-2998 colon and in the assay on KM12 colon were 95.7% and 99.3%, respectively.

On to `Cc1cc(C(=O)O)c(N)c(C)n1`, for which the growth was 112% with T-47D breast; 106% with BT-549 breast; 107% in the assay on MDA-MB-435 melanoma; 106% with SW-620 colon; 93.6% in the assay with MCF7 breast; 102% in the assay with HCT-116 colon. Moreover, the growth was 111% in the assay on HCC-2998 colon and 110% in the assay with KM12 colon.

Take `COC12CC(=O)C(C(C)=O)=C(O)C1(C)c1c(O)c(C)c(O)c(C(C)=O)c1O2` (stereo unspecified): the growth with T-47D breast was 81%; with BT-549 breast it was 78.7%; in the assay on MDA-MB-435 melanoma it was 87.3%; in the assay with SW-620 colon it was 80.2%; in the assay on MCF7 breast, 80.9%; with HCT-116 colon, 80.6%. Besides, the growth in the assay on HCC-2998 colon was 65.9%; in the assay with KM12 colon it was 49.6%.

For `NC(C(=O)O)C(O)c1ccc(OCc2ccccc2)c(OCc2ccccc2)c1` (stereo unspecified), the growth was 88.1% in the assay on T-47D breast; 95% with BT-549 breast; 102% in the assay on MDA-MB-435 melanoma; 97% in the assay on SW-620 colon; 87.3% in the assay with MCF7 breast; 101% with HCT-116 colon. Also, the growth in the assay with HCC-2998 colon was 115%; in the assay on KM12 colon, 100%.

With `COc1ccc(Cn2c(SC)nc(=O)n(Cc3ccc(Cl)cc3)c2=O)cc1`, the growth in the assay on T-47D breast was 81.8%; with BT-549 breast, 97%; in the assay on MDA-MB-435 melanoma, 111%; in the assay on SW-620 colon, 103%; in the assay on MCF7 breast it was 92%; in the assay with HCT-116 colon, 93.9%. In addition, the results for the growth in the assay with HCC-2998 colon and with KM12 colon were 103% and 97.5%, respectively.

As to `COc1ccc(-c2nc(-c3ccccc3)c(-c3ccccc3)n2C2CC2)cc1OC1CCCCC1`, the growth in the assay on T-47D breast was 58.4%; in the assay with BT-549 breast, 97.3%; in the assay with MDA-MB-435 melanoma it was 72.5%; with SW-620 colon, 58.2%; in the assay on MCF7 breast, 52%; with HCT-116 colon it was 38.8%. The results for the growth in the assay on HCC-2998 colon and in the assay with KM12 colon were 83.2% and 62.2%, respectively.

For `O=C(Nc1ccc(F)c(Cl)c1)c1n[nH]c(=O)c2ccccc12`, the growth was 81.1% in the assay on T-47D breast; 132% with BT-549 breast; 93.2% in the assay with MDA-MB-435 melanoma; 107% in the assay with SW-620 colon; 60.6% with MCF7 breast; 101% with HCT-116 colon. In addition, the growth is 103% in the assay with HCC-2998 colon and 92.4% in the assay with KM12 colon.

Take `COc1cc2nc(SCc3cc(OC)c(OC)c(OC)c3)n(Cc3ccccc3)c(=O)c2cc1OC`: the growth with T-47D breast was 35.9%; in the assay on BT-549 breast it was 16.8%; in the assay on MDA-MB-435 melanoma, -20.3% (active); in the assay with SW-620 colon, 33.5%; in the assay with MCF7 breast, 10.1%; in the assay on HCT-116 colon, 14.7%. Also, the growth is 40.9% with HCC-2998 colon and 15.4% with KM12 colon.

`O=C(c1c[nH]c2ccccc12)C(Sc1nc2ccccc2c(=O)[nH]1)c1ccccc1` (stereo unspecified): the growth in the assay with T-47D breast was 81%; in the assay on BT-549 breast, 87.2%; with MDA-MB-435 melanoma, 115%; in the assay on SW-620 colon, 110%; with MCF7 breast, 101%; in the assay on HCT-116 colon it was 95.1%. Moreover, the growth is 112% with HCC-2998 colon and 106% in the assay on KM12 colon.

On to `Cc1ccc2c(c1)C(C)Cc1c(ncnc1-n1cnc3ccccc31)N2C` (stereo unspecified), for which the growth with T-47D breast was 50.3%; in the assay on BT-549 breast, -1.38% (active); in the assay with MDA-MB-435 melanoma it was -47.9% (active); with SW-620 colon, 21.6%; in the assay on MCF7 breast it was 13.5%; in the assay on HCT-116 colon, 5.53% (active). Besides, the growth in the assay on HCC-2998 colon is 17.4%; in the assay with KM12 colon, 13.8%.

On to `COc1ccc(NC(=O)CSc2nc3ccc(Cl)cc3c(=O)n2-c2ccccc2C(F)(F)F)c(OC)c1OC`, for which the growth is 61.9% in the assay with T-47D breast; 72.8% in the assay with BT-549 breast; 92.3% with MDA-MB-435 melanoma; 94% in the assay with SW-620 colon; 78.9% in the assay with MCF7 breast; 70.1% in the assay with HCT-116 colon. The growth with HCC-2998 colon is 99%; with KM12 colon, 95.7%.

In the case of `COc1cc(Cn2c(-c3nonc3N)nc3ccccc32)ccc1C`, the growth was 37.2% in the assay on T-47D breast; 66.9% with BT-549 breast; -30.6% (active) in the assay on MDA-MB-435 melanoma; 31.2% in the assay with SW-620 colon; 20.7% with MCF7 breast; 20.3% in the assay with HCT-116 colon. Besides, in the assay on HCC-2998 colon, the growth was 23.5%.

In the case of `COc1cc2nc(Cl)nc(NCCO)c2cc1OC`, the growth with T-47D breast was 101%; in the assay with BT-549 breast, 112%; in the assay with MDA-MB-435 melanoma, 106%; in the assay with SW-620 colon it was 104%; in the assay on MCF7 breast, 100%; with HCT-116 colon, 113%. The growth with HCC-2998 colon was 102%.
